# Screening results as filed in PubChem BioAssay.
# A selection: hits, their analogues and other compounds. The true share with any hit is near 2.4%.
# TDP1 block: TDP1 (human) enzyme inhibition | 350,000 compounds, 0.28% hits | recombinant TDP1, AlphaScreen DNA substrate cleavage | Potency, µM (highest dose often 130 µM), without a hit: at the top dose activity change, negative = inhibition, usual class: inhibitors | AID 485290; note: potency is the fitted concentration of half-maximal effect; % is set by controls: 0 for no effect and ±100 for the full control effect; nearly all actives have a fitted effect of over 40% in size
# Target sequence (Q9NUW8 whole entry, looked up): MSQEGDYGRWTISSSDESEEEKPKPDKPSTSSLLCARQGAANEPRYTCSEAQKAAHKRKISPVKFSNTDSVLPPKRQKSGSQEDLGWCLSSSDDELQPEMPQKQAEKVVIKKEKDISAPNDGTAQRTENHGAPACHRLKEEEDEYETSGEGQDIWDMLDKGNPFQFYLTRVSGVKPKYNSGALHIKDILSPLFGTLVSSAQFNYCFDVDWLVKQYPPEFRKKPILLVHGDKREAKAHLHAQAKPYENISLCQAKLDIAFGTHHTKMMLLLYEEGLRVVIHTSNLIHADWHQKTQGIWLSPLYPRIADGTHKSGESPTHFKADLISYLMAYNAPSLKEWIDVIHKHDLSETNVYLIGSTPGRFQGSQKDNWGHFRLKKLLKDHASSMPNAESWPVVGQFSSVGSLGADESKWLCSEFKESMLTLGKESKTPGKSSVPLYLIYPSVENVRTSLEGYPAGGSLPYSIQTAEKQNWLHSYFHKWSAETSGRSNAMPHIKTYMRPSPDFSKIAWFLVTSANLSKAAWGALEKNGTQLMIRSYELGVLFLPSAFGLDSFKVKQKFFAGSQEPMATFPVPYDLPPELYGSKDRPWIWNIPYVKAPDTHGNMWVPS
#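 Steps: enzyme plus compound, 15 min RT; add biotin/phosphotyrosine-FITC oligonucleotide (15 nM final), react 5 min; add donor/acceptor beads (10 ug/ml final), 10 min; read AlphaScreen. Tdp1 at 1 nM final.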
# Pol beta inh: blocks human DNA polymerase beta activity. Pol beta primer extension/strand displacement, fluorescence kinetic. Potency, µM (titrated, usually from 114 µM), without a hit: top-dose activity change, negative = inhibition, most hits filed as inhibitors. 340,000 compounds, 1.3% hits. P06746. AID 485314; note: potency is the fitted concentration of half-maximal effect; % is set by controls: 0 for no effect and ±100 for the full control effect
#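 Homogeneous kinetic assay of primer extension and strand displacement by 10 nM Pol beta, preincubated 15 min at room temperature with compound before 50 nM substrate (final) was added. Read at 0 and 10 min; four-parameter Hill fit.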
# Pol iota inh: inhibitors of human DNA polymerase iota. Q9UNA4. Pol iota fluorescent replication assay, 10 min. Potency, µM (top dose mostly 115 µM), without a hit: at the top dose activity, negative = inhibition, most hits filed as inhibitors. 390,000 compounds, 1% hits; note: potency is the fitted concentration of half-maximal effect
#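 Fluorescent replication assay read twice, at 0 min and 10 min after adding 50 nM (final) substrate. Enzyme (10 nM) and compounds were first incubated 15 min at room temperature; enzyme-free buffer wells were negative controls.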
# FEN1 inhibitor: inhibitors of human flap endonuclease 1; P39748; Recombinant FEN1 flap cleavage, fluorescence, 15 min; Potency, µM (titrated, usually from 114 µM), for the others: at the highest dose activity change, negative = inhibition, actives largely listed as inhibitors; 390,000 compounds, 0.35% hits; AID 588795; note: potency is the fitted concentration of half-maximal effect; % is set by controls: 0 for no effect and ±100 for the full control effect; nearly all actives have a fitted effect of over 65% in size
#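 Reaction started by adding substrate (50 nM final) to 10 nM enzyme after 15 min room-temperature compound preincubation. Reads at 0 and 15 min, with data normalized and fitted to a four-parameter Hill equation.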
# Pol kappa inh-1: blocks human DNA polymerase kappa activity; purified Pol kappa, fluorescent DNA synthesis assay, 10 min; Potency, µM (series often up to 107 µM), without a hit: at the highest dose activity, negative = inhibition, hits mostly inhibitors; 400,000 compounds, 0.53% hits; AID 588579; note: potency is the fitted concentration of half-maximal effect; % is set by controls: 0 for no effect and ±100 for the full control effect
#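 Pol kappa 10 nM + cpd, 15 min RT; start w/ substrate 50 nM final; fluorescence kinetic read, 0 and 10 min. Neg ctrl: buffer, no enzyme.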
# Pol eta inh-1: blocks human DNA polymerase eta activity; recombinant Pol eta, fluorescent DNA replication assay; Potency, µM (doses to about 114 µM), for inactives: at the highest dose activity change, negative = inhibition, most hits filed as inhibitors; 390,000 compounds, 1.2% hits; AID 588591; note: potency is the fitted concentration of half-maximal effect; % is set by controls: 0 for no effect and ±100 for the full control effect
#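 Pol eta (10 nM) was preincubated with compounds for 15 min at room temperature, after which fluorescent replication substrate (50 nM final) was added to start the reaction. Fluorescence was read kinetically at 0 and 10 min.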
# GALK inh confirm: galactokinase (human) inhibition, confirmation; shares compounds with Pol eta inh-1; purified GALK, Kinase-Glo ATP depletion luminescence; Potency, µM (series often up to 115 µM), for the others: at the highest dose activity, negative = inhibition, actives largely listed as inhibitors; 150 compounds, 70% hits
# GALK redox cs: redox cycling activity in phenol red-HRP assay | AID 2035 | Phenol red-HRP H2O2 redox cycling, absorbance 600 nm | shares compounds with Pol eta inh-1 | 150 compounds, 40% hits | Potency, µM (top dose mostly 115 µM), for inactives: at the highest dose activity change, negative = H2O2 signal, hits mostly inhibitors
# HEK293 tox: counter-screen for GALK inhibitors: HEK293 cell cytotoxicity; AID 2547; HEK-293 viability, ATP luminescence (CellTiter-Glo), 24/48 h; Potency, µM (series often up to 46.1 µM), for inactives: at the top dose activity change, negative = cytotoxicity, actives largely listed as inhibitors; 170 compounds, 10% hits; shares compounds with Pol eta inh-1; note: potency is the fitted concentration of half-maximal effect; % is set by controls: 0 for no effect and ±100 for the full control effect
# Pol kappa inh-2: confirmation of human DNA polymerase kappa inhibitors; shares compounds with Pol eta inh-1; purified Pol-kappa, fluorescent strand-displacement substrate; Potency, µM, actives largely listed as inhibitors; 920 compounds, 76% hits; AID 720501; note: potency is the fitted concentration of half-maximal effect
# Pol eta inh-2: confirmation of human DNA polymerase eta inhibitors | shares compounds with Pol eta inh-1 | Pol eta primer extension, TAMRA/BHQ fluorescence, 10 min | Potency, µM, most hits filed as inhibitors | 2,600 compounds, 64% hits; note: potency is the fitted concentration of half-maximal effect
# An asterisk follows results filed as active; u = inconclusive; x = no result given; [ ] = dose if it differs, or a comment. Calls come from the whole dose curve; as a rule, active = well fitted curve in the direction sought with a large enough effect; inconclusive = small, poorly fitted or top-dose-only effect, or another doubt; inactive = no such curve, though single readings can be large; an effect the other way counts as inactive or inconclusive.
SMILES,TDP1 block,Pol beta inh,Pol iota inh,FEN1 inhibitor,Pol kappa inh-1,Pol eta inh-1,Pol eta inh-2,others
CCOC1=C/C(=C/c2c(N)n3nc(-c4ccccc4)sc3nc2=O)C=CC1=O,1%,35µM*,u,-29%,u,28µM*,u,
O=c1[nH]c(Nc2ccccc2)cc2cc(Br)ccc12,x,x,u,-15%,u,40µM*,u,
O=C(N/N=C/c1ccc(O)c(O)c1)c1ccc(-n2cnnn2)cc1,u,x,45µM*,-24%,79µM*,22µM*,u,
O=C(Cn1ncc2c3ccccc3n(Cc3cccc(Cl)c3)c2c1=O)NCCCN1CCCCC1,5%,u,-6%,11%,-6%,-9%,x,
CCn1cc2nc(SCc3cccc(C(F)(F)F)c3)n(Cc3ccc(Cl)cc3)c(=O)c2n1,5%,-19%,19%,u,-4%,-19%,x,
C=CC[C@@H]1C=C[C@H](O/N=C(\C)CCN2CCc3nc(-c4ccccc4)c(-c4ccccc4)cc3C2)[C@H](CO)O1,6%[21 µM],x,x,x,x,x,x,
O=C(O)C1CCN(C(=O)CSc2nc3ccccc3c(=O)n2Cc2ccccc2)CC1,x,13%,12%,-10%,3%,-2%,x,
COc1ccc2nccc(/C=C/c3ccc(N(C)C)cc3)c2c1,x,x,3%,-3%,1%,x,x,
Cc1ccc(C(=O)Nc2ccc3c4c(cccc24)CC3)cc1[N+](=O)[O-],-3%,-15%,0%,5%,-11%,-13%,x,
O=C1NC(=S)N/C1=C/c1cc2c(cc1[N+](=O)[O-])OCO2,x,-1%,-10%,-32%,u,u,85*,
Cc1nc(NS(=O)(=O)c2ccc(Cl)s2)c2c3c(sc2n1)CCCC3,1%,-23%,0%,-8%,-21%,-5%,x,GALK inh confirm=u;GALK redox cs=3%;HEK293 tox=3%
Cc1ccc(NC(=O)CN2C(=O)N/C(=C\c3cccn3-c3ccc(C(=O)NS(C)(=O)=O)cc3)C2=O)cc1,x,x,x,x,x,x,u,
COCCCn1c(=O)/c(=C\c2ccccc2OC(C)C)s/c1=C(/C#N)C(=O)Nc1ccc(C(=O)O)cc1,-10%,1%,u,u,-28%,u,43*,
CSc1nnc(-c2ccco2)c(-c2ccco2)n1,x,8.9µM*,u,-20%,u,11µM*,u,
Cc1cnc(CNc2nc(-c3c(C)noc3C)nc3ccccc23)cn1,x,x,x,x,4%[60.1 µM],x,x,
CC1=C(C(N)=O)C(c2cccs2)n2nc(-c3cccc(Cl)c3)nc2N1 (stereo not given),2%,38%,0%,-2%,-22%,3%,x,GALK inh confirm=u;GALK redox cs=5%;HEK293 tox=12%
O=C(N/N=C1/C(=O)c2cccc3cccc1c23)c1ccc(Cl)cc1,x,u,49%,79µM*,-42%,8.9µM*,u,
S=C(NCc1ccco1)NCc1ccco1,x,x,u,-1%,u,u,u,
O=C(c1ccco1)N1C2C=CC(C2)C1(C(F)(F)F)C(F)(F)F (stereo not given),x,-24%,u,0%,-18%,35µM*,u,
CC1(C)CC(=O)C2=C(C1)NC(Nc1nc3ccccc3o1)=NC2c1cccc(Cl)c1 (stereo not given),x,x,x,x,x,x,x,HEK293 tox=u
COc1ccc2cc(C(=O)NCc3ccccc3)c(=Nc3ccc(C(=O)O)cc3)oc2c1,0%,1%,12%,11%,-7%,32µM*,u,
Cc1ccc(NC(=O)CN(C)S(=O)(=O)c2ccc3[nH]c(=O)oc3c2)c(C)c1,2%,u,-7%,-5%,-8%,79µM*,27*,
CCOC(=O)c1c(C)[nH]c(CCC(=O)NC(C)c2ccccc2)c1C (stereo not given),3%,-23%,25%,10%,-6%[60.1 µM],-24%,x,
Cc1ccc(CNC(=O)c2c[nH]n3c(=O)c(Cc4ccc(Cl)cc4)c(C)nc23)cc1,10%,u,-11%,u,-6%,u,x,
O=C(Nc1ccc(NC(=O)C2CC2)cn1)c1ccccc1,2%,-8%,-16%,-4%,4%,-14%,x,
SMILES,TDP1 block,Pol beta inh,Pol iota inh,FEN1 inhibitor,Pol kappa inh-1,Pol eta inh-1,Pol eta inh-2,others
O=C(Nc1nncs1)c1cc(-c2ccco2)nc2ccccc12,x,x,u,-17%,u,14µM*,76*,Pol kappa inh-2=u
CCCCCCc1cc2cc(C(=O)NC)c(=N)oc2cc1O,0%,2%,39%,1%,-14%,-20%,x,
Cc1cc(OCC(=O)Nc2cc(-c3nc4ccccc4[nH]3)ccc2C)ccc1Cl,-1%,-12%,u,11%,2%,x,x,
CN(C)/[N+]([O-])=N/Oc1ccc([N+](=O)[O-])cc1[N+](=O)[O-],x,x,u,-3%,-22%,x,x,
C#Cc1ccc([C@H]2C=C(C(=O)OCC=C)O[C@@H](OCCCCO)C2)cc1,x,x,56µM*,-16%,u,32µM*,67*,
O=C(N=Nc1c(O)[nH]c2ccc([N+](=O)[O-])cc12)c1cc(-c2ccccc2Cl)nc2ccccc12,5%,u,u,-3%,-12%[60.1 µM],u,x,Pol kappa inh-2=u
O=c1[nH]c(/C=C/c2ccc([N+](=O)[O-])cc2)c([N+](=O)[O-])c(=O)[nH]1,4%,-3%,u,-18%,-4%,45µM*,u,GALK inh confirm=38µM*;GALK redox cs=-2%;HEK293 tox=6%
Cc1ccc(NS(=O)(=O)c2ccc(Cl)cc2)cc1C,-5%,x,x,x,x,x,x,
